In all, about 330,000 compounds went through this assay and about 10,000 (3%) were called active. The list comes from a sample in which actives are over-represented; it also holds similar structures and randomly drawn compounds. Values without a mark were called inactive.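 How the source made its calls: active means inhibition of at least 50% at 8 µM in the primary screen; inactive means the rest.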

For this assay, the target named is Protein Mdm4 (Homo sapiens) + E3 ubiquitin-protein ligase Mdm2 (Homo sapiens) (UniProt O15151+Q00987). The assay can be described thus: inhibitors of human Mdm2-MdmX association, primary screen, cell-based, luminescence, split luciferase, SaOS-2, uHTS (AID 485346). To be noted: SaOS-2 split-luciferase Mdm2/MdmX complementation, at 8 µM, active compounds read high.
Sequence of Protein Mdm4 (Homo sapiens) + E3 ubiquitin-protein ligase Mdm2 (Homo sapiens) (O15151 whole entry, looked up): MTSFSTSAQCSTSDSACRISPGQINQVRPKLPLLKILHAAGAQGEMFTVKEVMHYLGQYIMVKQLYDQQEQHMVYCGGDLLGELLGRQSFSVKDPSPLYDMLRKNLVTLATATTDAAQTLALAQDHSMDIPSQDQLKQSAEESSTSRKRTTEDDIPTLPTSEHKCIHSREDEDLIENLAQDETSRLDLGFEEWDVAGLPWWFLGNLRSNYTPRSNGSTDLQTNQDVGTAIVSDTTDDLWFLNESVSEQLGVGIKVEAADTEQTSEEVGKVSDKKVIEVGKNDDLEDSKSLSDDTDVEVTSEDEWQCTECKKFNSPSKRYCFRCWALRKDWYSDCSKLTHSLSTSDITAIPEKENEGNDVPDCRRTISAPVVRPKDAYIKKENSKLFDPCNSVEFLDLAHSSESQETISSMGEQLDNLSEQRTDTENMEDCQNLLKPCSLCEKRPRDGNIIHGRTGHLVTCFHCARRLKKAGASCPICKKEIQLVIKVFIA
Sequence of Protein Mdm4 (Homo sapiens) + E3 ubiquitin-protein ligase Mdm2 (Homo sapiens) (Q00987 whole entry, looked up): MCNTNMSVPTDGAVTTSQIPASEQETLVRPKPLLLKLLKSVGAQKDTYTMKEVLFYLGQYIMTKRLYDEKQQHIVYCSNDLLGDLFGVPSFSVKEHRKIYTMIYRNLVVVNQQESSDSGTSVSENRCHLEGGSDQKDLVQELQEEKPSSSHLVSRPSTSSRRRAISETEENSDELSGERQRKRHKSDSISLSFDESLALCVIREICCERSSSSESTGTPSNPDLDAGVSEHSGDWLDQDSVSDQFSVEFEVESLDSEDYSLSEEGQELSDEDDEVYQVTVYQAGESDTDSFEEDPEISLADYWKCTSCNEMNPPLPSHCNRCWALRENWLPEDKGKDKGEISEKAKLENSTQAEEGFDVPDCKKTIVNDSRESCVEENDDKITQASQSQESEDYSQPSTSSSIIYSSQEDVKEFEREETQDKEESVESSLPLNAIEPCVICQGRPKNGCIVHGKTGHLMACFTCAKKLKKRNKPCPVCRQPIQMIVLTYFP
Take `CC(C)C1C2=C(CC(C)(C)CC2=O)ON1c1ccccc1` (stereo not drawn): the inhibition (as a rule, the change of the read-out against control, counted positive when it falls) is 16.1%.

Turning to `O=C(Nc1nnc(-c2ccc(Cl)cc2)o1)c1ccccc1Br`, the inhibition was -13.3%. Regarding `O=C(CCc1ccc(S(=O)(=O)N2CCOCC2)cc1)NN=C1CCCCCCC1`, the inhibition was 21.1%. The same measure for `O=C1N/C(=C/c2cccn2-c2ccccc2)C(=O)N1c1cccc(Cl)c1`: 53.8% (active). Turning to `CC1(C)CC(=O)C=C(NCc2ccncc2)C1`, the inhibition was 27.3%. The same measure for `CC(NC(=O)c1ccco1)C(=O)Nc1nc(-c2ccccn2)cs1` (stereo not drawn): 21.9%; for `CCC(C)NC(=O)c1ccc(N2CCC3(CC2)OCCO3)c([N+](=O)[O-])c1` (stereo not drawn): 10.6%; for `N/C(=N\OC(=O)Cc1ccccc1[N+](=O)[O-])c1ccc(Br)cc1`: -0.461%. With `O=C1C(=O)N(CC2COc3ccccc3O2)c2ccccc21` (stereo not drawn) the figure was 26.1%; with `Cc1cc(C)c2[nH]c(=O)c(CN(Cc3ccccc3)C(=S)NCCCN(C)C)cc2c1`, 90.9% (active); with `CCN(Cc1cc2cc(C)ccc2[nH]c1=O)S(=O)(=O)c1ccccc1`, 22.4%. Regarding `Cc1ccc(C(=O)O)cc1S(=O)(=O)NCC1CCCO1` (stereo not drawn), the inhibition was -63.3%.

On to `Cn1c(CCNS(=O)(=O)c2ccc(F)cc2)nnc1SCc1cccnc1`, for which the inhibition is 13.7%. The same measure for `O=C(Nc1cccnc1)c1noc2c1CCCCC2`: 3.42%. With `CC(C(=O)Nc1ccc(F)c(F)c1F)N1CCCCCC1` (stereo not drawn) the figure was 24.1%; with `O=C(CN1CCN(c2ccc(F)cc2)CC1)Nc1ccccc1`, 0.1%; with `C=CCC[C@@H](Cc1ccc(F)cc1)C(=O)O[C@H](CNC(=O)[C@H](CC=C)CC(=O)N(CCO)Cc1ccccc1)c1ccccc1`, 66.9% (active). `Cc1ccccc1NC(=O)CN1C(=O)N/C(=C\c2cccn2-c2cccc(C(=O)O)c2)C1=O`: the inhibition was 11.8%. For the compound `CC[C@@]1(C(=O)OC)N[C@H](CN(C)C(C)=O)[C@@H]2C(=O)N(C)C(=O)[C@@H]21`, the inhibition was -30.9%. With `COc1cccc(C2=CC(=O)C[C@H](c3ccc(F)cc3)C2)c1OC` the figure was 11.8%; with `O=C(CSc1nc2ccccc2[nH]1)Nc1nc(-c2ccccc2)c(-c2ccccc2)o1`, 13.9%; with `CN(NC(=O)c1ccccc1)c1nc2ccccc2nc1C(F)(F)F`, 59.8% (active).

Regarding `Cn1c(C(=O)NCCc2ccsc2)cc2c(=O)n(C)c3ccccc3c21`, the inhibition is -6.58%.

`CCN(CC)c1ccc(NC(=O)CCc2nnc3ccc(N4CCCCC4)nn23)c(C)c1`: the inhibition is 15.3%. The same measure for `CCc1cc2c(=O)n(-c3ccccc3)c(SCC(=O)O)nc2s1`: 0.424%; for `CN(C)c1ccc(-n2cccc2/C=C2/SC(=Nc3ccc(F)cc3)NC2=O)cc1`: 53.3% (active); for `Cc1cc(C)c(S(=O)(=O)N(C)CC(=O)NCC2CCCO2)c(C)c1` (stereo not drawn): 0.089%. With `CC1O[C@@H](OC2C(O)C(C)O[C@H](OC(=O)[C@]34CCC(C)(C)C[C@H]3C3=CCC5[C@@]6(C)CC(O)C(O[C@@H]7OC(CO)C(O)[C@@H](O)[C@@H]7O)[C@@](C)(C(=O)O)C6CC[C@@]5(C)[C@]3(CO)CC4)C2O[C@H]2OC(C)[C@@H](O[C@@H]3OCC(O[C@@H]4OC(CO)C(O)[C@H](O)C4O)[C@@H](O)[C@@H]3O)[C@H](O)C2O)C(O)C(O)C1O` (stereo partly drawn) the figure was -20.6%; with `CC(=O)N1CCC(N(C(=O)Nc2ccc(Cl)cc2)C(C)C)CC1`, -29%; with `CCOc1cc(/C=N/NC(=O)c2cc(-c3ccccc3)nc3ccccc23)ccc1O`, -10.1%.

For `CCOC(=O)N1CCN(C(=O)c2ccc(S(=O)(=O)c3ccc(C)cc3)c(NC(C)=O)c2)CC1`, the inhibition was 50.8% (active). The same measure for `CCOC(=O)Cn1nnnc1C`: 15.3%; for `CCn1nc(C)c(CN2CCN(Cc3ccc(OC)c(C)c3C)C(CCO)C2)c1C` (stereo not drawn): 10.8%; for `Cc1cccc(C(=O)Nc2ccc(Oc3cnccn3)cc2)c1`: -15.7%. With `Cc1ccc(NC(=S)NC(=O)c2ccc(-c3ccccc3)cc2)cc1` the figure was 12.8%; with `COc1ccc2[nH]c3c(c2c1)CCN1C(=O)C(CC(=O)NCCc2ccccn2)C[C@H](C(=O)N2CCOCC2)[C@@]31C` (stereo partly drawn), 1.71%.

For the compound `Nc1nc(COC(=O)CCC(=O)c2ccc(Cl)cc2)nc(Nc2ccccc2)n1`, the inhibition is -9.75%. With `CCCN(CCC)S(=O)(=O)c1ccc(C(=O)NNC(=O)c2cc(OC)c(OC)c(OC)c2)cc1` the figure was -7.78%; with `CNc1ccc(SC#N)cc1`, 0.392%. Take `COc1cccc(-c2sc3ccc(OC)cc3c2-c2ccc(OCCN3CCCCC3)cc2)c1`: the inhibition was 96.8% (active). With `CC(C(=O)N1CCN(c2ccccc2F)CC1)c1ccc([N+](=O)[O-])cc1` (stereo not drawn) the figure was -3.99%. With `CC1(C)C=Cc2c(ccc3c2OC[C@@H](c2ccc(O)cc2O)C3)O1` the figure was -97.4%; with `COc1ccc(Oc2cn[nH]c2-c2ccc(OC)cc2O)cc1`, 14.4%; with `CN(CCc1ccccn1)C(=O)CCC1CCCN(Cc2ccccc2OC(F)F)C1` (stereo not drawn), -29.3%.

For the compound `O=C(CSc1nc2ccc(Nc3nc(N4CCOCC4)nc(N4CCOCC4)n3)cc2s1)NCc1ccco1`, the inhibition is 20.3%. With `C=CCOc1c2ccc(C(=O)N(CC)c3ccc(OC)cc3)cc2nn1C` the figure was 13.6%. The same measure for `CCCCCCC12CCC(C(=O)O)(CC1)CC2`: 11.2%; for `Nc1nonc1-c1nc2ccccc2n1Cc1ccc(F)cc1`: 53.7% (active); for `Cc1[nH]c(C)c(S(=O)(=O)N2CCN(c3cccc(C(F)(F)F)c3)CC2)c1C(=O)N1CCCC1`: 14.7%. With `COc1ccc(CN(C)C(=S)Nc2ccc(Cl)cc2Cl)cc1` the figure was 2.13%; with `Cc1cccc(-n2ncc(C#N)c2-n2cccc2)c1`, 18.1%; with `COc1cc(SC)ccc1C(=O)Nc1nc(C)cs1`, 70.4% (active). With `O=C(Cc1ccccc1)N1N=C(c2ccncc2)CC1(O)C(F)(F)F` (stereo not drawn), the inhibition was 13.3%. With `N#Cc1c(NC(=O)CSc2nc3ccccc3c(=O)n2Cc2ccco2)sc2c1CCCC2` the figure was 54.1% (active). For the compound `Cc1ccc2occ(/C=N/NC(=O)c3ccccc3C)c(=O)c2c1`, the inhibition was 68.7% (active).

As to `Cc1ccc(-n2nc3c(=O)n(C(C)C(=O)NCc4ccc5c(c4)OCO5)nc(C)c3c2C)cc1` (stereo not drawn), the inhibition was 32.4%. The same measure for `CCCCCN(C(=O)CCC(=O)OCC(=O)NC1CCC(C)CC1)c1c(N)n(CCCC)c(=O)[nH]c1=O` (stereo not drawn): -18.6%; for `CN(NC(=O)c1ccccc1F)c1nc(C(F)(F)F)nc2ccccc12`: 60.3% (active).
